# Where “and” joins values, the source holds several entries; their conditions need not be identical. Identical values can stand only once. Hit rate of the full screen: of about 34,000 compounds, about 290 (0.85%) showed an effect of 50% or more. This is one part of a sample in which strong results are shown more often than they occur.
# System: Plasmodium falciparum
# Assay: Plasmodium falciparum sporozoite viability assay
# Format: functional, organism-based
# Design: scale not given: in the data most compounds retested in dose-response had high values
Structure (SMILES),Percent Effect [%],Percent Effect (10 mM as filed; unlikely as a test dose)
CC(=O)N[C@H]1CCO[C@@H](c2cccc(NC(=O)c3cccc(F)c3)c2)C1,–,55.02% and 42.93% and 54.57%
CCN1CCCC1CNCc1cc2ccccc2[nH]c1=O (configuration not stated),24.74,–
CN1CCCC1c1ccc(C(=O)N2CCc3ccccc3C2)s1 (configuration not stated),–,96.19% and 93.66% and 95.32%
CC(O)CNCc1ccc(OCc2ccc3c(c2)OCCO3)cc1.Cl (configuration not stated),–,88.95% and 91.02% and 83.06%
O=C1NCCN1C1CCN(CCOc2cccc3ccccc23)CC1,0.4468,–
Cc1cc(C)nc(C2CCN(C(=O)c3cnc(N(C)C)nc3)C2)n1 (configuration not stated),-0.8427,–
CCn1c(C)cc(C(=O)N2CCc3nnc(N)cc3C2)c1C,–,-3.903% and -4.783% and -13.87%
CCc1ccc(C(=O)O)cc1S(=O)(=O)Nc1ccc(F)c(C#N)c1,9.76,–
COc1ccc(C(CO)NC(=O)Nc2cccc(C(C)=O)c2)cc1 (configuration not stated),–,15.43% and 22.65%
Cc1nc(C(=O)NCc2ccccn2)cc(C2CCCN2)n1 (configuration not stated),15.86,–
O=C(Nc1cc(-c2ccccc2)on1)N1CC[C@H](O)C1,–,-24.83% and -17.1%
CCc1noc(CN(Cc2ccc3c(c2)OCO3)C2CCCC2)n1,–,55.13% and 62.45% and 59.26%
COc1cc(NC(=O)c2ccc(F)cc2Cl)c(C(=O)N(C)C)cc1OC,-12.25,–
Cc1[nH]/c(=N\C(=O)c2csc(NCC(C)C)n2)sc1C,–,72.35% and 45.27% and 35.24%
c1cnn(CC2CN(c3ncnc4[nH]ccc34)CCO2)c1 (configuration not stated),-8.614,–
Cc1ccc(C2CN(Cc3cccc4[nH]ccc34)CCO2)nc1 (configuration not stated),9.691,–
Fc1cnc(N2C[C@@H]3C[C@@H](c4nc(C5CC5)cs4)O[C@@H]3C2)nc1.O=C(O)C(F)(F)F,-20.62,–
Cc1ccc(C(C)NC(=O)CNCCn2cccn2)cc1C (configuration not stated),-5.595,–
CN1CCOC(C(=O)Nc2ccc3[nH]nnc3c2)C1 (configuration not stated),–,-26.35% and -20.34%
COC(=O)c1cccn1C1CCN(Cc2nc3ccccc3o2)CC1,-2.498,–
Cl.Cl.Cn1nc(C2CNCCO2)cc1CCOc1ccc(Cl)cc1 (configuration not stated),-1.356,–
c1cnc(-c2nc(CN3CCCN(Cc4cccs4)CC3)cs2)nc1,–,-6.924% and 13.02% and 13.14%
Cc1ccccc1C(C(=O)O)N(C)CC1CCOCC1 (configuration not stated),-26.36,–

Structure (SMILES),Percent Effect [%],Percent Effect (10 mM as filed; unlikely as a test dose)
C[C@]1(O)CN(CCO)CC[C@@H]1Oc1cccc(F)c1,17.57,–
CCn1c(C)nc2cc(NC(=O)C3CN(C(C)=O)C3)ccc21,-0.5895,–
Cc1cc(C)n(C2CN(CC(=O)N(C)Cc3ccc(C)o3)C2)n1,-8.906,–
CN1CCC(c2cccc(Cc3ccc(C(F)(F)F)cc3)n2)CC1,3.398,–
CCNc1cc2c(nn1)CCN(C(=O)c1ccc3c(c1)OCO3)C2,6.984,–
O=C(c1cccnn1)N1C[C@@H]2CC[C@H](Oc3cccc(F)c3)[C@@H]2C1,-11.48,–
O=C(Nc1cc(-c2ccccc2)on1)N1CCN(CCO)CC1,–,64.88% and 38.14%
Cc1ccc(CCNC(=O)Nc2cc(C(F)(F)F)c[nH]c2=O)o1,-6.166,–
CN1CCC(CCc2ccnc(Nc3cnccn3)c2)CC1,-4.215,–
Cc1ccc(CN(CCN(C)C)Cc2ccnn2C2CCCCO2)o1.O=C(O)CC(O)(CC(=O)O)C(=O)O (configuration not stated),-4.714,–
CC(C(=O)N1CCOCC1)n1nc(-c2cccs2)cc(N)c1=O (configuration not stated),-6.596,–
O=C(c1[nH]nc(C2CC2)c1Cl)N1CCN(C2CC2)C(=O)C1,–,67.53% and 69.62%
O=C(NCC1CC1)C1CN(C(=O)NC2CCCC2)Cc2cncn2C1 (configuration not stated),10.46,–
OC1CCN([C@@H]2CCN(c3nc(-c4ccccc4)no3)C[C@H]2O)CC1,–,63.55% and 40.94%
CC(C)n1cnc(-c2nc(C(=O)NC3CC3)c3ccccn23)c1,6.582,–
Cc1nc(COc2ccc(N(C)S(C)(=O)=O)cc2)sc1C,–,53.33% and 78.78% and 74.56%
CN(C)c1ncc(-c2cccc(F)c2)c(C2CNCCO2)n1.Cl (configuration not stated),2.337,–
CCNC(=O)NCCc1csc(N2CCCC2)n1,-15.2,–
Cc1nc(COC[C@@]23CCC[C@@H]2CN(Cc2cnn(C)c2)C3)cs1,2.977,–
COCCN(C)c1ccc(NCc2cscn2)nc1,–,95.11% and 93.26%
c1cc(-c2nc(CN3CCc4c(ncn4C4CC4)C3)cs2)cs1,–,57.35% and 45.82% and 61.3%
COc1cccc(-c2cc(C3CCCNC3)ccn2)c1 (configuration not stated),10.99,–
Cn1nc(C2CNCCO2)cc1CCOc1ccc(C(F)(F)F)cc1 (configuration not stated),8.847,–

Structure (SMILES),Percent Effect [%],Percent Effect (10 mM as filed; unlikely as a test dose)
CN(CC(=O)NCC(F)(F)F)Cc1nc2c(s1)CCCC2,–,29.9% and 31.57%
CCC(NC(=O)CCNC(=O)c1ccccc1F)c1cc(C)ccn1 (configuration not stated),–,-6.667% and 1.59%
CN(Cc1nccn1C)c1ccc(-c2nccn2C)nn1,–,-4.7% and -1.79%
COc1cccc(Nc2nc(-c3ccncc3)nc3c2CNCC3)c1.Cl,6.202,–
Oc1nnc(-c2cccs2)c2sc(N3CCCC3)nc12,–,-6.906% and -7.819%
COc1ccc(S(=O)(=O)N2CCN(C)c3ncccc3C2)cc1.O=C(O)C(F)(F)F,6.245,–
OC1CCN(c2ccccc2NCc2nc(-c3cccs3)no2)CC1,–,22.91% and 47.25% and 30.27%
CC(O)CN1CCC(CNCc2ccc(C(N)=O)cc2)CC1 (configuration not stated),0.9015,–
Cc1cccc2sc(NC(=O)CN3CCC(C)CC3)nc12,–,5.902% and -3.165%
O=S(=O)(c1ccccc1)N1CCC[C@]2(C[C@H](OCC3CC3)CO2)C1,-0.3567,–
COC(=O)CCCNC(=O)N1CCc2c([nH]c3ccc(Cl)cc23)C1,–,80.07% and 78.06%
Cc1cn2c(n1)C(CNCc1cccc3c1OCO3)CCC2 (configuration not stated),10.56,–
Cc1cccc(C(=O)Nc2ccc(OC3CCN(C)CC3)cc2)c1,–,84.14% and 90.45% and 76.34%
O=C(Cc1ccc2c(c1)OCCO2)N1CCCC(n2cccn2)C1 (configuration not stated),–,49.54% and 51.7% and 51.33%
COc1ccccc1CNC(=O)CNCCn1cc(C)cn1,7.81,–
CN(C)c1ccc(NC(=O)N2CCCCCC2c2ccncc2)cn1 (configuration not stated),–,-8.99% and -20.34% and -20.82%
CC(C)C(=O)N(C)CC(=O)Nc1ccc(Br)cn1,14,–
Oc1nnc(-c2cccs2)c2sc(N3CCCCC3)nc12,–,6.59% and -1.953%
CC(C)(C)NCc1ccc(OCc2ccc3c(c2)OCCO3)cc1.Cl,–,-36.62% and -27.49%
CCOCC1CCCN(C(=O)NCc2ccc(-c3ccn[nH]3)cc2)C1 (configuration not stated),14.81,–
Cc1cccc(NC(=O)[C@@H]2CCCN2Cc2ccc(C#N)cc2F)n1,-15.69,–
O=C(O)c1ccccc1-c1ccc(CN2CCOCC2)cn1,6.918,–
Cc1cccc(NC(=O)c2sccc2C)n1,7.103,–

Structure (SMILES),Percent Effect [%],Percent Effect (10 mM as filed; unlikely as a test dose)
CN1CCN(Cc2ccc(-c3ccc(-c4ccn[nH]4)cc3)nc2)CC1,–,56.12% and 32.6%
O=C1CN(c2ccc(CNC(=O)NCCO)cc2)CCN1,1.887,–
Cc1nnc2n1CCN(C(=O)c1cc(C)n(-c3cccnc3)c1C)C2,–,-3.499% and -16.38% and -11.58%
Cc1nn(C)c(C)c1C1CCCN1c1ncnc2sccc12 (configuration not stated),-0.7353,–
CCC1CN(C(=O)c2ncccc2O)CCC(=O)N1Cc1ccccc1 (configuration not stated),–,-58.66% and -61.44%
Cc1cc(CN(C)C(=O)c2ccc(OC(C)C)nc2)no1,6.375,–
CCn1cc(NC(=O)NCC(c2ccc(OC)cc2)N(C)C)cn1 (configuration not stated),–,43.93% and 35.12% and 56.29%
Cc1ccc(S(=O)(=O)N2CCN(Cc3ccncc3)CC2)c(Cl)c1,-1.432,–
CC(C)CC(=O)N1CCC(Nc2nc(O)cc(-c3ccsc3)n2)CC1,14.33,–
Cc1csc(NC(=O)c2cnc(C3CCCN3)cn2)n1.Cl (configuration not stated),–,76.82% and 93.2% and 90.06%
CC(C)c1nc2cc(NC(=O)c3n[nH]c4c3CCC4)ccc2n1C,–,73.89% and 87.21%
Cn1cnc2c1CCN(c1ccnc(-c3ccccc3)n1)C2,–,23.08% and 36.96% and 19.93%
CCN1CCCn2c(nc(CNC(=O)c3ccsc3)cc2=O)C1,-13.03,–
Cc1cccc(-n2c(C)cc(C(=O)N3CCn4c(C)nnc4C3)c2C)c1,–,50.81% and 47.19% and 51.44%
CC1=N[C@@]2(CC[C@@H]3CN(C(=O)NCCc4ccccc4)C[C@@H]32)C(=O)N1,2.735,–
CC(C)COCC1CN(Cc2ccco2)Cc2ncn(C)c21 (configuration not stated),12.26,–
CN(C)CCNC(=O)[C@H]1C[C@@H]2CN(C(=O)NCc3ccccc3)C[C@H]1O2.O=C(O)C(F)(F)F,-11.68,–
Cc1cnn(CCNCc2c(C(C)C)nn(C)c2Cl)c1,-5.882,–
COc1ccc(S(=O)(=O)NC(=O)COC2CCCCC2)cc1C,-5.465,–
CC(C)(C)n1cc(NCc2cscn2)cn1,16.3,–
CCN1CC2(CCOCC2)c2cc(NS(=O)(=O)CC)ccc21.O=C(O)C(F)(F)F,11.65,–
C[C@@H]1CN(Cc2ccccn2)C[C@]12CCN(Cc1cccnc1)C2=O.O=C(O)C(F)(F)F.O=C(O)C(F)(F)F.O=C(O)C(F)(F)F,-3.791,–
Cc1nc[nH]c1CN1CCCN(c2nc3ccccc3s2)CC1,–,2.478% and -18.14%

# From ChEMBL document CHEMBL3988442, “University of Dundee, Small-Polar-MMV Screening Library” (2021)
